Compound activity from PubChem.
In the library only some 7.7% were active in any assay of this set; here they are far more common.
Tb PYK inh: inhibitors of Trypanosoma brucei pyruvate kinase; Q57TT1; TbPYK enzyme, Kinase-Glo Plus ATP luminescence, 45 min; Potency, µM (doses to about 76.8 µM), for inactives: at the highest dose activity, negative = inhibition, usual class: inhibitors; 0.12% of 410,000 active; AID 624173; also: potency is read from the fitted curve at half-maximal effect; nearly all actives have a fitted effect of over 50% in size
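T. brucei PYK with substrate was exposed to pin-transferred compounds across a concentration series, then started with 130 uM ADP (final). After 45 min at room temperature, Kinase-Glo Plus luminescence was read, normalized and curve-fitted.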
Sm TGR block: inhibitors of Schistosoma mansoni thioredoxin glutathione reductase. Q962Y6. purified TGR, DTNB reduction, TNB absorbance 405 nm. Potency, µM (top dose mostly 114 µM), for the others: top-dose activity change, negative = inhibition, actives largely listed as inhibitors. 3% of 360,000 active; also: potency is read from the fitted curve at half-maximal effect; nearly all actives have a fitted effect of over 60% in size
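Kinetic colorimetric format: TGR-catalysed, NADPH-driven DTNB reduction monitored via TNB absorbance. Enzyme dispensed at 20 nM; compound exposure 15 min at room temperature before reaction start.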
HCMV inh: human cytomegalovirus inhibition. 4.5% of 410,000 active. HFF cells, HCMV-luciferase reporter, 72 h; stronger effect = lower value. activity change, negative = inhibition, % at 57.5 µM; in the data active = activity change below about -60%; inconclusive = no clear call, values can overlap the other calls; inactive = above about -39%
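Screen run at 2 compound doses on HFFs infected with reporter HCMV, MOI 1 PFU/cell. Luciferase activity from cell lysates at 72 h post infection gave inhibition relative to buffer-only and Salinomycin wells.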
Giardia FBPA inh: inhibitors of Giardia lamblia fructose-1,6-bisphosphate aldolase; A8B2U2; purified Giardia FBPA; Potency, µM (doses to about 59.6 µM), for the others: top-dose activity, negative = inhibition, most hits filed as inhibitors; 0.71% of 290,000 active; AID 2451; also: potency is read from the fitted curve at half-maximal effect; nearly all actives have a fitted effect of over 55% in size
Target sequence (A8B2U2 whole entry, looked up): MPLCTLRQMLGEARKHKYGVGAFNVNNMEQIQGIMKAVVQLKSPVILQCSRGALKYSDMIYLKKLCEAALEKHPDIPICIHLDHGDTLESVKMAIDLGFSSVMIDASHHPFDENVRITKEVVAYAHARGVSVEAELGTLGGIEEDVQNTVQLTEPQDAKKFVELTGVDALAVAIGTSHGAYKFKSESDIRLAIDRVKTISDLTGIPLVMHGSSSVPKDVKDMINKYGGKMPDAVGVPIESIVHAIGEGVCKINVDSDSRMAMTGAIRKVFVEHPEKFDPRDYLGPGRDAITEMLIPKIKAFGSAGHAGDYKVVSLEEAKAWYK
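Giardia FBPA (40 nM reagent) was preincubated 10 min at RT with compound (up to 57.5 uM final), then substrate plus GAPDH/TPI/NAD/arsenate coupling system with diaphorase/resazurin was added; resorufin fluorescence (525/598 nm) was read after 20 min.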
RE007 growth inh: less growth of the S. pombe RE007 Vpr strain. 0.21% of 360,000 active. S. pombe RE007 Vpr strain, BacTiter-Glo ATP luminescence, 24 h. AID 651644. Potency, µM (titrated, usually from 92.2 µM), for inactives: top-dose activity change, negative = less growth, most hits filed as inhibitors; active = well fitted falling curve with a large enough effect; inconclusive = small, poorly fitted or top-dose-only effect; inactive = no such curve, though single readings can be large or run the other way; also: potency is read from the fitted curve at half-maximal effect; nearly all actives have a fitted effect of over 50% in size
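Fission yeast strain RE007, carrying one chromosomally integrated HIV-1 vpr copy, was seeded at OD 0.01 in PMG+AL medium with 23 nL pinned compound. After 24 h at 30 °C and 99% humidity, viability was read by BacTiter-Glo luminescence.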
FMDV inh: antivirals against foot and mouth disease virus; Potency, µM (titrated, usually from 57.9 µM), for the others: top-dose activity change, negative = inhibition, actives largely listed as inhibitors; 1.2% of 410,000 active; FMDV antiviral cell-based qHTS; calls by dose curve; tested in HEK293T cells; also: read-out not given here; potency is read from the fitted curve at half-maximal effect; nearly all actives have a fitted effect of over 45% in size
* = called active by the depositor. Unless noted, calls follow the shape of the dose curve; as a rule, active = well fitted curve in the direction sought with a large enough effect; inconclusive = small, poorly fitted or top-dose-only effect, or another doubt; inactive = no such curve, though single readings can be large; an effect the other way counts as inactive or inconclusive. % is scaled to controls: 0 for no effect and ±100 for the full control effect.

Results for C=CCSc1nc(N)c(C#N)c(-c2ccc(C)cc2)c1C#N ?
Tb PYK inh: 1.4%; Sm TGR block: 8.6%; HCMV inh: inconclusive; Giardia FBPA inh: 2.7%; RE007 growth inh: -14.1%; FMDV inh: -1.6%

How did COc1cc(NC(=O)c2cc(C)nc3c2c(C)nn3-c2ccccc2Cl)cc(OC)c1 do in these assays?
Tb PYK inh: -0.6%; Sm TGR block: -3.4%; HCMV inh: -65.8*; FMDV inh: inconclusive

Results for CCOC(=O)c1cnc2c(C)cc(C)cc2c1NCCN1CCOCC1 ?
Tb PYK inh: -6.5%; Sm TGR block: -1.0%; HCMV inh: 1.6; FMDV inh: -12.7%

What do the screens show for `O=C(COc1ccc(F)cc1Cl)Nc1nc(-c2ccccn2)cs1`?
Sm TGR block: -6.4%; HCMV inh: -81.6*

How did O=C(c1cc(COc2ccc3ncccc3c2)on1)N1CCCC(O)C1 (configuration not stated) do in these assays?
Tb PYK inh: -2.3%; Sm TGR block: 0.2%; HCMV inh: -63.5*; Giardia FBPA inh: -5.1%; RE007 growth inh: 10.2%; FMDV inh: -19.8%

What do the screens show for `Fc1ccc2[nH]c3c(NCc4ccccc4)ncnc3c2c1`?
Tb PYK inh: 1.2%; Sm TGR block: 11.8%; HCMV inh: -85.4*; Giardia FBPA inh: 8.3%; RE007 growth inh: 0.0%; FMDV inh: inconclusive

What do the screens show for `COC(=O)c1ccc(N2C(=O)CC(N(C)CCc3ccc(OC)c(OC)c3)C2=O)cc1` (configuration not stated)?
Tb PYK inh: -16.4%; Sm TGR block: 22.4µM*; HCMV inh: 11.6; Giardia FBPA inh: 1.2%; RE007 growth inh: 7.94µM*; FMDV inh: -6.8%

How did CCc1nc2ccccc2n1CCc1ccccc1 do in these assays?
Tb PYK inh: -0.7%; Sm TGR block: -3.5%; HCMV inh: inconclusive; Giardia FBPA inh: -15.6%; RE007 growth inh: 2.0%; FMDV inh: -21.6%

How did Cc1ccc2c(c1)C(=O)C(=O)N2CCCOc1ccccc1C do in these assays?
Tb PYK inh: -1.2%; Sm TGR block: inconclusive; HCMV inh: -14.7; Giardia FBPA inh: -11.3%; RE007 growth inh: 30.3%; FMDV inh: 7.4%

What do the screens show for `CC(C)Cc1nc(N2CCN(C(=O)c3ccco3)CC2)c(C#N)c2c1CCC2`?
Tb PYK inh: -2.9%; Sm TGR block: inconclusive; HCMV inh: -30.7; Giardia FBPA inh: -6.0%; RE007 growth inh: -15.9%; FMDV inh: 25.1µM*

Results for COc1ccc(OCCn2nnc3sc4c(c3c2=O)CCCC4)cc1 ?
Tb PYK inh: -9.0%; Sm TGR block: -2.0%; HCMV inh: -10.5; FMDV inh: -24.4%

What do the screens show for `O=C1N/C(=N\N=C\c2cccnc2)SC1Cc1ccc(SC(F)F)cc1` (configuration not stated)?
Tb PYK inh: -9.5%; Sm TGR block: -8.5%; HCMV inh: -84.7*; Giardia FBPA inh: 0.0%; RE007 growth inh: 18.3%; FMDV inh: 0.4%

Results for Cc1ccc(N2C(=O)CC(Nc3ccc(Cl)c(S(=O)(=O)N(C)C)c3)C2=O)c(C)c1 (configuration not stated) ?
Tb PYK inh: 4.9%; Sm TGR block: 31.6µM*; HCMV inh: -16.0; Giardia FBPA inh: -2.2%; RE007 growth inh: -5.8%; FMDV inh: -14.2%

How did Cc1ccc(N2CC(NC(=O)c3ccc(S(=O)(=O)N4CCOCC4)cc3)CC2=O)cc1C (configuration not stated) do in these assays?
Tb PYK inh: -5.6%; Sm TGR block: -0.6%; HCMV inh: 0.6; FMDV inh: -25.8%

How did Cc1ccc(-c2nc(CN3CCCCC3)cc(CN3CCCCC3)c2O)cc1 do in these assays?
Tb PYK inh: -3.8%; Sm TGR block: 20µM*; HCMV inh: -35.4; Giardia FBPA inh: -28.1%; RE007 growth inh: -0.7%; FMDV inh: 0.0%

How did Cc1ccc(C(=O)CCNc2ccccc2)o1 do in these assays?
Tb PYK inh: 3.8%; Sm TGR block: 25.1µM*; HCMV inh: 26.5; Giardia FBPA inh: -3.1%; RE007 growth inh: 11.2µM*; FMDV inh: 42.8%

How did O=C(Nc1ccccc1Br)N1CCN2CCCCC2C1 (configuration not stated) do in these assays?
Tb PYK inh: 2.3%; Sm TGR block: 46.2%; HCMV inh: -11.0; FMDV inh: -5.1%

What do the screens show for `Cc1onc(-c2ccccc2Cl)c1C(=O)N(C)C1CCCCC1`?
Tb PYK inh: 3.6%; Sm TGR block: -3.8%; HCMV inh: -65.9*; Giardia FBPA inh: -1.8%; RE007 growth inh: -10.7%; FMDV inh: -8.1%

Results for COc1ccc(S(=O)(=O)NCc2ccc(C(=O)N3CCN(Cc4ccccc4)CC3)cc2)cc1 ?
Tb PYK inh: 7.8%; Sm TGR block: -19.5%; HCMV inh: inconclusive; RE007 growth inh: -4.1%; FMDV inh: inconclusive

What do the screens show for `CC(C)(C)c1ccc(C(=O)Nc2nnc3n2CCS3)cc1`?
Tb PYK inh: -0.1%; Sm TGR block: 0.8%; HCMV inh: -84.2*; FMDV inh: 16.0%

Results for Cc1nc2cnc(Oc3cccc(Cl)c3)nc2n(Cc2ccc(F)cc2)c1=O ?
Giardia FBPA inh: 5.5%; FMDV inh: -27.7%

What do the screens show for `COc1ccc(CNC(=O)Cn2nnc(-c3ccc(C(F)(F)F)cc3)n2)cc1`?
Tb PYK inh: 7.6%; Sm TGR block: 11.9%; HCMV inh: 9.0; FMDV inh: -3.7%

What do the screens show for `S=C(NCc1ccco1)Nc1ccccc1Cl`?
Tb PYK inh: -11.2%; Sm TGR block: 7.94µM*; HCMV inh: 10.5; Giardia FBPA inh: -1.1%; RE007 growth inh: -6.6%; FMDV inh: 37.6%
